39 compounds from PubChem BioAssay (NCATS) can be followed below.

Each structure is given as a SMILES string. Records with an inconclusive call do not appear. Calls of active or inactive are those of the source. Calls come from the whole dose curve; as a rule, active = well fitted inhibition curve with a large enough effect; inconclusive = small, poorly fitted or top-dose-only effect; inactive = no such curve, though single readings can be large or run the other way. Where a SMILES comes first, the peptide text is derived from it. [ ]: non-standard residue; d: D form. ξ: configuration not given here. ξTyr(βOH) = NC(C(=O)O)C(O)c1ccc(O)cc1
% is set by controls: 0 for no effect and ±100 for the full control effect; potency is the fitted concentration of half-maximal effect.

For the test, the system named is Zika virus NS2B-NS3 protease (unlinked complex). The test can be described thus: Primary screen GU Rhodamine qHTS for Zika virus inhibitors: Unlinked NS2B-NS3 protease assay (AID 1347159). Note: nearly all actives have a fitted effect of over 60% in size. Conditions: Recombinant ZIKV NS2B-NS3 protease, Rhodamine110 substrate fluorescence; series mostly up to 107 µM; activity change, negative = inhibition: at the top concentration. The procedure, abridged:
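In dose–response format, inhibition of unlinked protease (25 nM) was measured with 1.5 microM bis-peptide Rhodamine110 substrate. Aprotinin served as the intraplate control.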
A general note: qHTS replaces the single test concentration by a dilution series.
`COc1cccc(C(=O)NCCNc2nc3cc(C)cc(C)c3cc2C#N)c1`: the “activity change, negative = inhibition” value was -4.06% (inactive).

As to `CC(=O)OC1(C)CC(O)C2(O)C=COC(OC3OC(CO)C(O)C(O)C3O)C12` (centres undefined), the “activity change, negative = inhibition” value was 1.58% [at 57.1 µM] (inactive).

In the case of `CCOc1nc2c(N)ncnc2n1CC`, the “activity change, negative = inhibition” value is 1.08% (inactive).

On to `CC1=CC(=O)CC(C)(C)C1CO[C@@H]1O[C@H](CO)[C@@H](O)[C@H](O)[C@H]1O` (some centres undefined), for which the “activity change, negative = inhibition” value was 4.55% (inactive).

In the case of `C[C@]1(O)CC[C@@H]2C(C(=O)O)=CO[C@@H](O[C@@H]3O[C@H](CO)[C@@H](O)[C@H](O)[C@H]3O)[C@@H]21`, the “activity change, negative = inhibition” value was 12.4% (inactive).

In the case of `CCOC(=O)COc1ccc2c(c1)C[C@@H](NC[C@H](O)c1cccc(Cl)c1)CC2`, the “activity change, negative = inhibition” value is 77.1% (inactive).

As for `CC1(C(=O)O)CCCC2(C)C3CCC4CC3(CCC12)CC4C(=O)O` (centres undefined), the “activity change, negative = inhibition” value is 21.9% (inactive).

`CC(C)=C1C[C@@]2(C)C(=CC1=O)CC[C@@H](O)[C@@H]2C`: the “activity change, negative = inhibition” value was 9.84% (inactive).

For `CCCCS(=O)(=O)NC(Cc1ccc(OCCCCC2CCNCC2)cc1)C(=O)O` (centres undefined), the “activity change, negative = inhibition” value was 1.45% (inactive).

Take `O=C(C[C@@H]1C(C(=O)O)=CO[C@@H](O[C@@H]2O[C@H](CO)[C@@H](O)[C@H](O)[C@H]2O)/C1=C\CO)OCCc1ccc(O)c(O)c1`: the “activity change, negative = inhibition” value was -25.2% [at 57.1 µM] (inactive).

Regarding `COC1CC(O[C@H]2CC[C@@]3(C)C(=CC[C@]4(O)C3[C@H](O)[C@@H](O)[C@]3(C)[C@@H]([C@H](C)O)CC[C@@]34O)C2)OC(C)C1OC1CC(OC)C(OC2CC(OC)C(OC3OC(C)C(OC4OC(CO)C(O)C(O)C4O)C(OC)C3O)C(C)O2)C(C)O1` (some centres undefined), the “activity change, negative = inhibition” value was 22.8% [at 32.5 µM] (inactive).

Consider `COc1cc(/C=C/C(=O)OC[C@H]2O[C@@H](OC3OC=C(C(=O)O)C4C(O)CC(C)(O)C34)[C@H](O)[C@@H](O)[C@@H]2O)cc(OC)c1O` (some centres undefined), for which the “activity change, negative = inhibition” value is -10% [at 32.5 µM] (inactive).

`CNC(C)C(=O)NC(C(=O)N1CCCC1C(=O)Nc1cccc2ncccc12)C(C)C` (centres undefined): the “activity change, negative = inhibition” value is -0.978% (inactive).

Turning to `N[C@@H](CC(=O)Nc1ccc(Oc2cc(F)c(F)cc2Br)cc1)C(=O)O`, the Potency is 70.8 µM (active).

Turning to `CN(C)C(=O)C(O)C(Cc1ccccc1)NC(=O)c1cc2cc(Cl)ccc2[nH]1` (centres undefined), the “activity change, negative = inhibition” value is -15.1% (inactive).

Take `CC(=O)O[C@@]1(C)[C@@H]2CC(=C(C)C)C(=O)C[C@@]2(C)CC[C@H]1OC(=O)C1(C)OC1C` (some centres undefined): the “activity change, negative = inhibition” value is 24.2% (inactive).

For the compound `COc1cc(O)cc(C)c1C(=O)OC1C(CO)OC(n2ccc(=O)[nH]c2=O)C1OC(C)=O` (centres undefined), the “activity change, negative = inhibition” value is 25.7% [at 57.1 µM] (inactive).

Consider `O=C(O)[C@H]1Cc2ccccc2CN1`, for which the activity change, negative = inhibition is -0.45% [at 11.5 µM] (inactive).

On to `C/C(=C/CO)CC[C@H]1[C@]2(C)C[C@H](O)CC(C)(C)[C@H]2CC[C@]1(C)O`, for which the “activity change, negative = inhibition” value was 30.4% (inactive).

On to `CC(C)(O)C1CCC2(C)CCCC(C)(O)C2C1` (centres undefined), for which the “activity change, negative = inhibition” value was 5.67% (inactive).

As for `CC(C)[C@](O)(c1ccc2cc(OC(F)F)c(OC(F)F)cc2c1)c1cn[nH]n1`, the “activity change, negative = inhibition” value is -2.69% (inactive).

In the case of `C[C@H]1/C=C/C=C/C=C/C=C/C=C/[C@@H](O)[C@H](C(=O)O)[C@H](O)C[C@H](O)CCC[C@H](O)C[C@H](O)C[C@H](O)[C@@H](C)C(=O)O[C@@H]1C`, the “activity change, negative = inhibition” value is 18% [at 32.5 µM] (inactive).

For `C/C=C(\C)C(=O)OC1CC2C(CC=C3CC(OC4CC(OC)C(OC5CC(OC)C(OC6CC(OC)C(OC7CC(OC)C(OC8CC(OC)C(OC9OC(CO)C(O)C(O)C9O)C(C)O8)C(C)O7)C(C)O6)C(C)O5)C(C)O4)CCC32C)C2(O)CCC(C(C)=O)C12C` (centres undefined), the activity change, negative = inhibition is 20.8% [at 19.1 µM] (inactive).

Consider `CC1=CCC[C@@H]2[C@@](C)(CCc3ccoc3)[C@H](C(=O)O)CC[C@@]12C`, for which the Potency was 31.6 µM (active).

As for `C[C@@H]1O[C@@H](O[C@H]2[C@@H]3C=CO[C@@H](O[C@@H]4O[C@H](CO)[C@@H](O)[C@H](O)[C@H]4O)[C@@H]3[C@@]3(CO)O[C@@H]23)[C@H](O)[C@H](OC(=O)/C=C/c2ccc(O)cc2)[C@H]1OC(=O)/C=C/c1ccc(O)cc1`, the “activity change, negative = inhibition” value is 13.5% [at 32.5 µM] (inactive).

On to `COc1ccc(C2COc3cc(O)ccc3C2)c(O)c1OC` (centres undefined), for which the “activity change, negative = inhibition” value is -8.99% (inactive).

In the case of `CC1(C(=O)O)CCCC2(C)C3CCC4CC3(CCC12)CC4(O)CO` (centres undefined), the “activity change, negative = inhibition” value was 3.64% (inactive).

In the case of `COc1ccc2[nH]c(S(=O)Cc3ncc(C)c(OC)c3C)nc2c1` (centres undefined), the “activity change, negative = inhibition” value was 85% (inactive).

For the compound `CC(C)(O)[C@@H]1CC[C@]2(CO)[C@@H](O)CC[C@](C)(O)[C@H]2[C@@H]1O[C@@H]1O[C@H](CO)[C@@H](O)[C@H](O)[C@H]1O`, the “activity change, negative = inhibition” value was 0.176% [at 57.1 µM] (inactive).

Consider `COC(=O)[C@H](O)[C@H]1C(C)(C)[C@H](OC(C)=O)[C@@]2(O)C(=O)[C@]1(C)C1CC[C@]3(C)C(CC(=O)O[C@H]3c3ccoc3)[C@]13O[C@@H]32` (some centres undefined), for which the “activity change, negative = inhibition” value was -1.04% [at 57.1 µM] (inactive).

Regarding `COC(=O)C1=CO[C@@H](O[C@@H]2O[C@H](CO)[C@@H](O)[C@H](O)[C@H]2O)[C@@H]2[C@@H](CO)[C@@H](O)C(O)[C@H]12` (some centres undefined), the “activity change, negative = inhibition” value is 19.6% [at 57.1 µM] (inactive).

In the case of `CC(=O)NC1CC(=O)C23C(=O)NC(Cc4c[nH]c5ccccc45)C2C(C)=C(C)C(O)C3/C=C/CC(C)/C=C(/C)C(O)C1O` (centres undefined), the “activity change, negative = inhibition” value is -23.6% [at 32.5 µM] (inactive).

For the compound `CC1CC(=O)C2C(O)(C1)CC(O)C13OC1c1c(O)cccc1C(=O)C23O` (centres undefined), the “activity change, negative = inhibition” value was 3.27% (inactive).

On to `CC1CCC2(NC1)OC1C(O)C3C4CCC5CC(O[C@@H]6O[C@H](CO)[C@@H](O)[C@H](O)[C@H]6O[C@@H]6O[C@@H](C)[C@H](O)[C@@H](O)[C@H]6O)CCC5(C)C4CCC3(C)C1C2C` (some centres undefined), for which the “activity change, negative = inhibition” value is 2.06% [at 32.5 µM] (inactive).

Regarding `CC(=O)OC1CC(C(C)(C)O)OC2CCC3(C)OC4=C(C(=O)C=C5C(C)C(OC(C)=O)C6(C)C(C)OC546)C(O)C3C12C` (centres undefined), the “activity change, negative = inhibition” value is -10.3% [at 32.5 µM] (inactive).

As for `COc1cc(O)c2c(c1)C1(OC2=O)C(C)=CC(=O)C1O` (centres undefined), the “activity change, negative = inhibition” value was 8.23% (inactive).

`COc1ccccc1CN[C@H]1CCCN[C@H]1c1ccccc1`: the “activity change, negative = inhibition” value is 29% (inactive).

Consider `CC(C)C1NC(=O)CNC(=O)C2CCCN2C(=O)C(Cc2c[nH]c3ccccc23)NC(=O)CNC(=O)C(C(O)c2ccc(O)cc2)NC(=O)CNC1=O` (centres undefined) (cyclo(G[ξTyr(βOH)]GWPGV); configuration not given here), for which the “activity change, negative = inhibition” value was 5.68% [at 32.5 µM] (inactive).

Regarding `C/C=C/C=C/C=C/C(=O)OC1C=C2C(O)OC(=O)[C@]2(O)[C@@]2(C)CCCC(C)(C)[C@H]12` (some centres undefined), the Potency is 6.31 µM (active).
